Results filed as inconclusive are left out. More than one record can exist for a structure, and the calls need not agree. The source made the active and inactive calls. Calls follow the shape of the dose curve; as a rule, active = well fitted curve in the direction sought with a large enough effect; inconclusive = small, poorly fitted or top-dose-only effect, or another doubt; inactive = no such curve, though single readings can be large; an effect the other way counts as inactive or inconclusive.
What was measured:
[1] = test system: MCC-13; test: qHTS assay to identify novel small-molecules to repurpose for Merkel cell carcinoma treatment (AID 1296009); details: MCC and control cell lines, CellTiter-Glo viability, 72 h; series mostly up to 46 µM; also: nearly all actives have a fitted effect of over 60% in size
Procedure, shortened: (§1)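 After compound transfer in DMSO, plates were kept 72 hr at 37 degree celsius. Luminescent ATP signal from CellTiter-Glo served as viability measure, normalized against DMSO and no-cell controls.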

[2] = test system: MCC-26; test: as above; details: MCC and control cell lines, CellTiter-Glo viability, 72 h; series mostly up to 46 µM
Procedure, shortened: as §1

[3] = test system: MKL-1; test: as above; details: MCC and control cell lines, CellTiter-Glo viability, 72 h; series mostly up to 46 µM
Procedure, shortened: as §1

[4] = test system: MKL-2; test: as above; details: MCC and control cell lines, CellTiter-Glo viability, 72 h; series mostly up to 46 µM
Procedure, shortened: as §1

[5] = test system: UISO; test: as above; details: MCC and control cell lines, CellTiter-Glo viability, 72 h; series mostly up to 46 µM
Procedure, shortened: as §1

[6] = test system: WaGa; test: as above; details: MCC and control cell lines, CellTiter-Glo viability, 72 h; series mostly up to 46 µM
Procedure, shortened: as §1

[7] = test system: C33A; test: Primary qHTS to identify gynecologic anti-cancer compounds using libraries of approved drugs and bioactive compounds (AID 1345084); details: Gynecologic cancer cell panel viability, ATPlite luminescence, 48 h; series mostly up to 57.5 µM; also: nearly all actives have a fitted effect of over 55% in size
Procedure, shortened: (§2)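 Five-point cytotoxicity, 48 h drug exposure at 37 C, 5% CO2, on cells seeded 16 h beforehand. ATP content read by ATPlite luminescence.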

[8] = test system: CAOV3; test: as above; details: Gynecologic cancer cell panel viability, ATPlite luminescence, 48 h; series mostly up to 57.5 µM
Procedure, shortened: as §2

[9] = test system: CASKI; test: as above; details: Gynecologic cancer cell panel viability, ATPlite luminescence, 48 h; series mostly up to 57.5 µM
Procedure, shortened: as §2

[10] = test system: Es-2; test: as above; details: Gynecologic cancer cell panel viability, ATPlite luminescence, 48 h; series mostly up to 57.5 µM
Procedure, shortened: as §2

[11] = test system: HeLa; test: as above; details: Gynecologic cancer cell panel viability, ATPlite luminescence, 48 h; series mostly up to 57.5 µM
Procedure, shortened: as §2

[12] = test system: Hek293T; test: as above; details: Gynecologic cancer cell panel viability, ATPlite luminescence, 48 h, control line for the selectivity index; series mostly up to 57.5 µM
Procedure, shortened: as §2

[13] = test system: JEG-3; test: as above; details: Gynecologic cancer cell panel viability, ATPlite luminescence, 48 h; series mostly up to 57.5 µM
Procedure, shortened: as §2

[14] = test system: OV90; test: as above; details: Gynecologic cancer cell panel viability, ATPlite luminescence, 48 h; series mostly up to 57.5 µM
Procedure, shortened: as §2

[15] = test system: PA-1; test: as above; details: Gynecologic cancer cell panel viability, ATPlite luminescence, 48 h; series mostly up to 57.5 µM
Procedure, shortened: as §2

[16] = test system: SKOV3; test: as above; details: Gynecologic cancer cell panel viability, ATPlite luminescence, 48 h; series mostly up to 57.5 µM
Procedure, shortened: as §2

[17] = test system: NIH3T3; test: qHTS assay to identify novel small-molecules to repurpose for Merkel cell carcinoma treatment (AID 1296009); details: MCC and control cell lines, CellTiter-Glo viability, 72 h; at 44.8 µM (top of the series) unless noted; also: nearly all actives have a fitted effect of over 60% in size
Procedure, shortened: as §1

[18] = test system: HEK293T; test: as above; details: MCC and control cell lines, CellTiter-Glo viability, 72 h; at 44.8 µM (top of the series) unless noted
Procedure, shortened: as §1

Measured: Potency
Potency is read from the fitted curve at half-maximal effect.

O=C1OC(c2ccc(O)cc2)(c2ccc(O)cc2)c2ccccc21
active: [14] 28.2 µM
not listed: [16] | [17] | [18]
inactive: all other assays above

CCCCOc1ccc(OCCCN2CCOCC2)cc1
not listed: [17] | [18]
inactive: all other assays above

CN(C)/N=N/c1nc[nH]c1C(N)=O
inactive: [1] | [2] | [3] | [8] | [13]

C[n+]1c2cc(N)ccc2cc2ccc(N)cc21 (tested in a mixture with another compound)
active: [1] 11.9 µM | [2] 15 µM | [3] 2.99 µM | [4] 0.75 µM | [5] 2.99 µM | [6] 1.5 µM | [10] 15.8 µM | [11] 8.91 µM | [12] 10 µM | [15] 5.01 µM | [16] 12.6 µM

CCCCCCCCCCCCCCNCCO
not listed: [3] | [4] | [5] | [7] | [8] | [17] | [18]
inactive: all other assays above

CCCCCCCCCCCCCCCCOP(=O)([O-])OCC[N+](C)(C)C
active: [14] 25.1 µM
inactive: [1] | [2] | [7] | [9] | [10] | [12] | [13] | [15] | [16]

Clc1ccc2c(c1)CCc1cccnc1C2=C1CCNCC1
active: [4] 26.6 µM
inactive: [1] | [7] | [10] | [11] | [12] | [13] | [15]

CN(C)CCCOc1nn(Cc2ccccc2)c2ccccc12
14.1 µM (active) and inactive: [14]
22.4 µM (active) and inactive: [16]
31.6 µM (active) and inactive: [15]
not listed: [4] | [5] | [6] | [17] | [18]
inactive: all other assays above

COc1cc(N)c(Cl)cc1C(=O)NC1CCN(CCCOc2ccc(F)cc2)CC1OC (stereo not drawn)
active: [14] 25.1 µM
not listed: [4] | [5] | [17] | [18]
inactive: all other assays above

NC(=O)c1cc[n+](CC2=C(C(=O)[O-])N3C(=O)[C@@H](NC(=O)Cc4cccs4)[C@H]3SC2)cc1
not listed: [18]
inactive: all other assays above

O=C(OCC(O)CO)c1ccccc1Nc1ccnc2cc(Cl)ccc12 (stereo not drawn)
not listed: [4] | [5] | [6] | [17] | [18]
inactive: all other assays above

CC(C)(CO)[C@@H](O)C(=O)NCCCO
not listed: [18]
inactive: all other assays above

Cc1cccn2c(=O)c(-c3nnn[nH]3)cnc12
inactive: [18] inactive [at 17.4 µM] | [1] | [2] | [3] | [4] | [5] | [6] | [7] | [8] | [9] | [10] | [11] | [13] | [14] | [15] | [16]

CCOC(=O)n1ccn(C)c1=S
not listed: [18]
inactive: all other assays above

C/C=C(/C(=C/C)c1ccc(O)cc1)c1ccc(O)cc1
not listed: [2] | [6] | [14] | [16] | [17] | [18]
inactive: all other assays above

CCCCC(CC)CN=C(N)NC(N)=NCCCCCCN=C(N)NC(N)=NCC(CC)CCCC (stereo not drawn)
active: [1] 10.6 µM | [3] 1.33 µM | [4] 1.88 µM | [5] 1.88 µM | [6] 2.66 µM | [11] 17.8 µM | [14] 20 µM | [15] 10 µM

From PubChem BioAssay (NCATS)
